# Experimental data published in PubChem BioAssay (NCI).
# “And” between values parts separate entries of the source, which are not always exact repeats. Equal values may be shown once. The panel holds about 83,000 compounds, 20% with a hit somewhere; the sample as a whole holds those more often.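 Plates (96-well) were seeded with cells, treated with compound at one concentration, and incubated for 48 hours before percent growth was determined.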 The source made the active and inactive calls. How the source made its calls: active means growth percent below 10; inactive means the rest.
# Assays:
# Assay in all cases: NCI-60 one-dose screen, 48 h (100 = growth as untreated, 0 = no growth, -100 = all killed)
# Settings in all cases: 10 µM unless noted
# NCI-H23 lung = test system: NCI-H23 lung
# NCI-H226 lung = test system: NCI-H226 lung
# NCI-H322M lung = test system: NCI-H322M lung
# HOP-62 NSCLC = test system: HOP-62 NSCLC
# NCI-H460 lung = test system: NCI-H460 lung
# HOP-92 NSCLC = test system: HOP-92 NSCLC
# NCI-H522 lung = test system: NCI-H522 lung
# A549/ATCC NSCLC = test system: A549/ATCC NSCLC
# 786-0 renal = test system: 786-0 renal
# COLO 205 colon = test system: COLO 205 colon
# DU-145 prostate = test system: DU-145 prostate
# K-562 leukemia = test system: K-562 leukemia
# MALME-3M melanoma = test system: MALME-3M melanoma
# MDA-MB-231 breast = test system: MDA-MB-231 breast
# RXF 393 renal = test system: RXF 393 renal
# SF-268 CNS = test system: SF-268 CNS
# SF-295 CNS = test system: SF-295 CNS
# SF-539 CNS = test system: SF-539 CNS
# UACC-257 melanoma = test system: UACC-257 melanoma
# M14 melanoma = test system: M14 melanoma
Structure (SMILES),growth (NCI-H23 lung),growth (NCI-H226 lung),growth (NCI-H322M lung),growth (HOP-62 NSCLC),growth (NCI-H460 lung),growth (HOP-92 NSCLC),growth (NCI-H522 lung),growth (A549/ATCC NSCLC),growth (786-0 renal),growth (COLO 205 colon),growth (DU-145 prostate),growth (K-562 leukemia),growth (MALME-3M melanoma),growth (MDA-MB-231 breast),growth (RXF 393 renal),growth (SF-268 CNS),growth (SF-295 CNS),growth (SF-539 CNS),growth (UACC-257 melanoma),growth (M14 melanoma)
O=C(O)CCCCc1ccc([N+](=O)[O-])cc1,99.6% (inactive) and 101% (inactive),120% (inactive) and 108% (inactive),112% (inactive) and 96.7% (inactive),103% (inactive),96.1% (inactive) and 120% (inactive),77.5% (inactive) and 83.8% (inactive),91.7% (inactive) and 103% (inactive),97.6% (inactive) and 102% (inactive),102% (inactive) and 96.1% (inactive),115% (inactive) and 113% (inactive),106% (inactive) and 114% (inactive),83.7% (inactive) and 103% (inactive),102% (inactive) and 106% (inactive),112% (inactive) and 95% (inactive),116% (inactive) and 148% (inactive),98.9% (inactive) and 115% (inactive),113% (inactive),94.3% (inactive) and 102% (inactive),125% (inactive) and 97.8% (inactive),102% (inactive) and 104% (inactive)
O=C(N/N=C/c1ccccc1)N/N=C/c1ccccc1,118% (inactive) and 101% (inactive),106% (inactive) and 78.9% (inactive),103% (inactive) and 116% (inactive),104% (inactive) and 117% (inactive),118% (inactive) and 95.1% (inactive),100% (inactive) and 90.3% (inactive),99.5% (inactive) and 106% (inactive),102% (inactive) and 104% (inactive),118% (inactive) and 116% (inactive),109% (inactive) and 129% (inactive),131% (inactive) and 109% (inactive),95% (inactive),94.4% (inactive) and 107% (inactive),106% (inactive),107% (inactive) and 98.5% (inactive),112% (inactive) and 100% (inactive),92.4% (inactive) and 105% (inactive),100% (inactive) and 98.3% (inactive),90.3% (inactive) and 106% (inactive),123% (inactive) and 115% (inactive)
O=C1NC(=O)C2(CCc3ccccc32)N1 (stereo not given),108% (inactive) and 89.4% (inactive),101% (inactive) and 92.9% (inactive),98.8% (inactive) and 106% (inactive),105% (inactive) and 88.3% (inactive),98.3% (inactive) and 116% (inactive),174% (inactive),98.6% (inactive) and 80.6% (inactive),97.4% (inactive) and 91.4% (inactive),115% (inactive) and 94.7% (inactive),97.4% (inactive) and 108% (inactive),123% (inactive) and 102% (inactive),116% (inactive) and 83.6% (inactive),97% (inactive) and 96.7% (inactive),106% (inactive) and 97.2% (inactive),95.3% (inactive),99% (inactive) and 107% (inactive),96.5% (inactive) and 96% (inactive),90% (inactive) and 105% (inactive),107% (inactive) and 86.1% (inactive),107% (inactive) and 96.5% (inactive)
CCN(CC)CCCC(C)N(Cc1ccccc1)CC(O)c1ccc(Cl)cc1 (stereo not given),106% (inactive) and 101% (inactive),98.9% (inactive) and 110% (inactive),114% (inactive) and 98% (inactive),97.3% (inactive) and 92.8% (inactive),101% (inactive) and 116% (inactive),71.7% (inactive) and 95.2% (inactive),107% (inactive) and 89.8% (inactive),103% (inactive) and 96.7% (inactive),108% (inactive) and 96.8% (inactive),103% (inactive) and 111% (inactive),109% (inactive) and 106% (inactive),100% (inactive) and 106% (inactive),103% (inactive),114% (inactive) and 105% (inactive),101% (inactive) and 106% (inactive),102% (inactive) and 100% (inactive),103% (inactive) and 96% (inactive),111% (inactive) and 95.9% (inactive),102% (inactive) and 105% (inactive),109% (inactive) and 104% (inactive)
O=[N+]([O-])c1ccc(/C=N\NC(=S)Nc2ccc(F)cc2)cc1,101% (inactive) and 88.3% (inactive),105% (inactive) and 91.1% (inactive),86.6% (inactive) and 97.9% (inactive),105% (inactive) and 94.6% (inactive),95.3% (inactive) and 87% (inactive),107% (inactive) and 75.7% (inactive),95% (inactive) and 104% (inactive),82.1% (inactive) and 90.9% (inactive),105% (inactive) and 98.5% (inactive),104% (inactive) and 103% (inactive),102% (inactive) and 87.1% (inactive),104% (inactive),92.6% (inactive),77.5% (inactive) and 77.6% (inactive),98% (inactive) and 105% (inactive),102% (inactive) and 99.8% (inactive),102% (inactive),102% (inactive) and 58.6% (inactive),91.4% (inactive) and 104% (inactive),113% (inactive) and 96.8% (inactive)
CC1(C)[C@@H](OC(=O)CCC(=O)O)CC[C@]2(C)[C@H]3C(=O)C=C4[C@@H]5C[C@@](C)(C(=O)O)CC[C@]5(C)CC[C@@]4(C)[C@]3(C)CC[C@@H]12,105% (inactive) and -34.8% (active),104% (inactive) and -75.4% (active),107% (inactive) and -54.4% (active),103% (inactive) and -54.9% (active),103% (inactive) and -35.3% (active),121% (inactive) and -74.4% (active),86.5% (inactive) and -40.5% (active),107% (inactive) and -28.4% (active),98.4% (inactive) and -66.9% (active),113% (inactive) and -3.87% (active),101% (inactive) and -1.77% (active),92.3% (inactive) and 5.05% (active),108% (inactive) and -65.4% (active),110% (inactive) and -5.44% (active),125% (inactive) and -88.8% (active),96.1% (inactive) and -27% (active),106% (inactive) and -51.1% (active),99.9% (inactive) and -73% (active),99.2% (inactive) and -46.5% (active),103% (inactive) and -12.8% (active)
CC(C)(C)c1ccc(O)c(CNC2CCCCC2)c1,96.6% (inactive) and 90.8% (inactive),96.5% (inactive) and 81.2% (inactive),97.6% (inactive) and 100% (inactive),119% (inactive) and 88.9% (inactive),103% (inactive) and 93.6% (inactive),72.4% (inactive) and 84.3% (inactive),102% (inactive) and 84.8% (inactive),99.2% (inactive) and 84.7% (inactive),96.1% (inactive) and 80.4% (inactive),9.74% (active) and 107% (inactive),130% (inactive) and 108% (inactive),48.7% (inactive) and 75.4% (inactive),115% (inactive) and 97.9% (inactive),101% (inactive) and 97.2% (inactive),96.5% (inactive) and 59.5% (inactive),114% (inactive) and 96.8% (inactive),104% (inactive),114% (inactive) and 95.6% (inactive),108% (inactive) and 95.2% (inactive),87.1% (inactive) and 101% (inactive)
